In PubChem BioAssay (NCI):
The panel holds about 83,000 compounds, 20% with a hit somewhere; the sample as a whole holds those more often.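 Growth was measured after 48 h exposure to one concentration of compound in 96-well plates. Values under 10 count as active.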 Activity calls are given as the source filed them.

Columns and labels:
Test in all cases: NCI-60 one-dose screen, 48 h (100 = growth as untreated, 0 = no growth, -100 = all killed)
Conditions in all cases: 10 µM unless noted
NCI-H23 lung = system: NCI-H23 lung
NCI-H226 lung = system: NCI-H226 lung
NCI-H322M lung = system: NCI-H322M lung
HOP-62 NSCLC = system: HOP-62 NSCLC
NCI-H460 lung = system: NCI-H460 lung
HOP-92 NSCLC = system: HOP-92 NSCLC
NCI-H522 lung = system: NCI-H522 lung
A549/ATCC NSCLC = system: A549/ATCC NSCLC
786-0 renal = system: 786-0 renal
COLO 205 colon = system: COLO 205 colon

Measured: growth

CCN(CC)c1ccc(/C=N/NC(=O)c2ccc(S(N)(=O)=O)cc2)c(O)c1
inactive: NCI-H23 lung 20.7% | NCI-H226 lung 43.1% | NCI-H322M lung 22.1% | HOP-62 NSCLC 11.6% | HOP-92 NSCLC 53.1% | NCI-H522 lung 15.1% | A549/ATCC NSCLC 16% | COLO 205 colon 14.3%
active: NCI-H460 lung 4.16% | 786-0 renal 4.11%

CN1CCN(Cc2ccc(NC(=O)c3cncc(C#Cc4cnc5ccc(O[C@@H]6CCOC6)nn45)c3)cc2C(F)(F)F)CC1
active: NCI-H23 lung -65.2% | NCI-H226 lung -60.7% | NCI-H322M lung -49.3% | HOP-62 NSCLC -79.1% | NCI-H460 lung -83.3% | HOP-92 NSCLC -39.6% | NCI-H522 lung -72% | A549/ATCC NSCLC -76.8% | 786-0 renal -87.9% | COLO 205 colon -77.4%

COc1ccc(C(=NNS(=O)(=O)c2ccc(C)cc2)c2ccccc2)cc1OC
inactive: NCI-H23 lung 99.5% | NCI-H226 lung 99.5% | NCI-H322M lung 92.9% | HOP-62 NSCLC 102% | NCI-H460 lung 105% | HOP-92 NSCLC 90.4% | NCI-H522 lung 92.4% | A549/ATCC NSCLC 96.1% | 786-0 renal 99.1% | COLO 205 colon 111%

Cn1cc(-c2cc3ncnc(Nc4ccc(NC(=O)Nc5cc(C(C)(C)C)on5)cc4)c3s2)cn1
active: 786-0 renal 3.44%
inactive: NCI-H23 lung 29.4% | NCI-H226 lung 30.7% | NCI-H322M lung 57.4% | HOP-62 NSCLC 62.7% | NCI-H460 lung 42.6% | HOP-92 NSCLC 22.5% | NCI-H522 lung 32.5% | A549/ATCC NSCLC 31.6% | COLO 205 colon 12.9%

CC(Nc1c(C#N)cnc2ccc(-c3cncc(-c4n[nH]c(=O)o4)c3)cc12)c1ccccc1 (stereo not given)
inactive: NCI-H23 lung 17.4% | NCI-H460 lung 11.1% | A549/ATCC NSCLC 17.7%
active: NCI-H226 lung 2.2% | NCI-H322M lung -4.15% | HOP-62 NSCLC 8.5% | HOP-92 NSCLC -20.9% | NCI-H522 lung -20% | 786-0 renal 9.83% | COLO 205 colon -6.04%

O=S(=O)(Oc1ccc(-c2cn3ccsc3n2)cc1)c1cccc(C(F)(F)F)c1
inactive: NCI-H23 lung 109% | NCI-H226 lung 90.2% | NCI-H322M lung 103% | HOP-62 NSCLC 110% | NCI-H460 lung 104% | HOP-92 NSCLC 106% | NCI-H522 lung 94.6% | A549/ATCC NSCLC 98.9% | 786-0 renal 102% | COLO 205 colon 113%

Cc1ccccc1Nc1nc(SC(C)C)nc(-c2ccccc2)c1C#N
inactive: NCI-H23 lung 31.7% | NCI-H226 lung 81.1% | NCI-H322M lung 70% | HOP-62 NSCLC 37% | NCI-H460 lung 45.5% | HOP-92 NSCLC 64.5% | NCI-H522 lung 73% | A549/ATCC NSCLC 102% | 786-0 renal 10.6% | COLO 205 colon 119%

COc1cc2cc(Oc3ccc(NC(=O)Nc4ccc(F)c(C(F)(F)F)c4)cc3)c(C)nc2cc1OCCN(C)C
inactive: NCI-H23 lung 102% | NCI-H226 lung 104% | NCI-H322M lung 102% | HOP-62 NSCLC 104% | NCI-H460 lung 101% | HOP-92 NSCLC 69.8% | NCI-H522 lung 96.1% | A549/ATCC NSCLC 93.2% | 786-0 renal 88.8% | COLO 205 colon 117%

N#CC1=C2NCCCNc3oc(nc3C#N)Cc3ccccc3CC(=N1)O2
inactive: NCI-H23 lung 90.7% | NCI-H226 lung 92.3% | NCI-H322M lung 94.5% | HOP-62 NSCLC 97.8% | NCI-H460 lung 96.8% | HOP-92 NSCLC 94.9% | NCI-H522 lung 97.1% | A549/ATCC NSCLC 98.3% | 786-0 renal 95% | COLO 205 colon 88.1%

N#Cc1c(-c2cccs2)c(C#N)c(=O)n(Cc2nc3ccccc3[nH]2)c1N
inactive: NCI-H23 lung 90.7% | NCI-H226 lung 87% | NCI-H322M lung 98.5% | HOP-62 NSCLC 93.3% | NCI-H460 lung 101% | HOP-92 NSCLC 95.2% | NCI-H522 lung 95.1% | A549/ATCC NSCLC 103% | 786-0 renal 103% | COLO 205 colon 111%

Clc1ccc2[nH]cc(-c3nn4cc(-c5cccnc5)nc4s3)c2c1
inactive: NCI-H23 lung 92.8% | NCI-H226 lung 96.5% | NCI-H322M lung 98% | HOP-62 NSCLC 82.2% | NCI-H460 lung 99.9% | HOP-92 NSCLC 83.6% | NCI-H522 lung 97.1% | A549/ATCC NSCLC 99.4% | 786-0 renal 113% | COLO 205 colon 88.9%

CCOC(=O)c1c(N)c(C#N)cn1Cc1ccc(Cl)cc1Cl
inactive: NCI-H23 lung 84.4% | NCI-H226 lung 85.1% | NCI-H322M lung 87.4% | HOP-62 NSCLC 68.7% | NCI-H460 lung 81.2% | HOP-92 NSCLC 73.1% | NCI-H522 lung 67.2% | A549/ATCC NSCLC 76.2% | 786-0 renal 76.4% | COLO 205 colon 106%

O=C1[C@@H]2Cc3c([nH]c4ccccc34)[C@@H](c3ccc(Cl)cc3)N2C(=O)CN1C1CCN(Cc2c(F)cccc2F)CC1
active: HOP-92 NSCLC -0.363% | COLO 205 colon 7.17%
inactive: NCI-H23 lung 48.8% | NCI-H226 lung 60.6% | NCI-H322M lung 66.2% | HOP-62 NSCLC 54.1% | NCI-H460 lung 22.5% | NCI-H522 lung 36.7% | A549/ATCC NSCLC 31.6% | 786-0 renal 45.2%
